Test [1] in a line: NCI Yeast Anticancer Drug Screen. Data for the rad50 strain (AID 155).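 Note: 0% = growth of vehicle-only cultures of the same strain.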 To be noted: S. cerevisiae rad50 strain growth inhibition, active compounds read high. Put shortly: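 A DNA repair-deficient yeast mutant serves as the test organism; compound-induced growth inhibition is calculated against vehicle-treated cells.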
Test [2] in a line: NCI Yeast Anticancer Drug Screen. Data for the mec2-1 strain (AID 157). The conditions noted are these: S. cerevisiae mec2-1 strain, active compounds read high. Put shortly: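 Yeast mec2-1 mutant treated with compound. Readout: growth inhibition vs vehicle controls.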
Test [3] is described as follows: NCI Yeast Anticancer Drug Screen. Data for the sgs1 mgt1 strain (AID 161).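 Note: 0% = growth of cultures given vehicle only.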 The conditions noted are these: S. cerevisiae sgs1 mgt1 strain, active compounds read high. Put shortly: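 Genetically altered yeast, compound exposure, growth inhibition relative to vehicle.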
Test [4] in a line: NCI Yeast Anticancer Drug Screen. Data for the cln2 rad14 strain (AID 165).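 Note: 0% = growth equal to vehicle treated cultures.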 To be noted: S. cerevisiae cln2 rad14 strain, active compounds read high. Put shortly:
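cln2 rad14 yeast strain; compound exposure; growth inhibition read vs vehicle controls.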

Test [5] can be described thus: NCI Yeast Anticancer Drug Screen. Data for the bub3 strain (AID 167). To be noted: S. cerevisiae bub3 mutant strain, active compounds read high. Put shortly: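 Inhibition values come from growth of compound-treated mutant yeast normalised to vehicle-treated controls.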
Test [6] can be described thus: NCI Yeast Anticancer Drug Screen. Data for the mlh1 rad18 strain (AID 175). The conditions noted are these: S. cerevisiae mlh1 rad18 strain growth inhibition, active compounds read high. Put shortly:
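Yeast w/ defined DNA-repair lesions; compound exposure; growth vs vehicle controls → % inhibition.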

Setting [7] is: at 5.0 µM (retest, dose inferred, filed as 0.5).
[8] abbreviates: at 50.0 µM (retest, dose inferred, filed as 5.0).

This is part of a sample that, as a whole, favours compounds with a hit. Of some 79,000 tested, about 15% had one in any assay. A number with no mark means an inactive call. The source made the active and inactive calls. Cut-off read from the data, not from the text of the source: active = growth inhibition above about 70%; inactive = the rest.

Regarding `CCC(=S)N(C)O`, the growth inhibition was 95% (active) in test [1] (setting [7]); 96% (active) in test [1] (setting [8]); 66.5% in test [1] (at 50.0 µM); 99% (active) in test [2] (setting [7]); 98% (active) in test [2] (setting [8]); 50.9% in test [2] (at 50.0 µM). Further, the growth inhibition in test [3] (setting [7]) is 100% (active); in test [3] (setting [8]) it was 98% (active); in test [3] (at 50.0 µM), 69%; in test [4] (setting [7]), 98% (active); in test [4] (setting [8]), 91% (active); in test [4] (at 50.0 µM), 45.1%. The growth inhibition in test [5] (setting [7]) was 100% (active); in test [5] (setting [8]), 97% (active); in test [5] (at 50.0 µM), 52%; in test [6] (setting [7]), 98% (active); in test [6] (setting [8]), 97% (active); in test [6] (at 50.0 µM), 86.2% (active).

Consider `CSc1ccc(NC(=S)SC(C)C)cc1Cl`, for which the growth inhibition in test [1] (setting [7]) is 15%; in test [1] (setting [8]), 98% (active); in test [1] (at 50.0 µM) it was 99% (active); in test [2] (setting [7]), 1%; in test [2] (setting [8]), 99% (active); in test [2] (at 50.0 µM), 99.3% (active). The growth inhibition in test [3] (setting [7]) is 19%; in test [3] (setting [8]), 99% (active); in test [3] (at 50.0 µM) it was 99.4% (active); in test [4] (setting [7]), -32%; in test [4] (setting [8]) it was 97% (active); in test [4] (at 50.0 µM), 99% (active). The growth inhibition in test [5] (setting [7]) is -6%; in test [5] (setting [8]), 99% (active); in test [5] (at 50.0 µM) it was 99.4% (active); in test [6] (setting [7]), 19%; in test [6] (setting [8]), 99% (active); in test [6] (at 50.0 µM) it was 99% (active).

On to `O=C(Nc1ccc(Cl)cc1)Nc1cc(Cl)ccc1O`, for which the growth inhibition in test [1] (setting [7]) is -2%; in test [1] (setting [8]) it was 22%; in test [1] (at 50.0 µM), 93% (active); in test [2] (setting [7]) it was 0%; in test [2] (setting [8]) it was 35%; in test [2] (at 50.0 µM), 96.2% (active). Further, the growth inhibition in test [3] (setting [7]) is -1%; in test [3] (setting [8]), 28%; in test [3] (at 50.0 µM) it was 90.3% (active); in test [4] (setting [7]) it was -8%; in test [4] (setting [8]), 27%; in test [4] (at 50.0 µM) it was 94% (active). Moreover, the growth inhibition in test [5] (setting [7]) was -4%; in test [5] (setting [8]) it was 19%; in test [5] (at 50.0 µM), 96.5% (active); in test [6] (setting [7]), -3%; in test [6] (setting [8]), 30%; in test [6] (at 50.0 µM), 97.5% (active).

Regarding `Cc1ccc(S(=O)(=O)/C=C2\COc3ccccc3C2=O)cc1`, the growth inhibition is 51% in test [1] (setting [7]); 99% (active) in test [1] (setting [8]); 99.2% (active) in test [1] (at 50.0 µM); 65% in test [2] (setting [7]); 99% (active) in test [2] (setting [8]); 99.7% (active) in test [2] (at 50.0 µM). Also, the growth inhibition in test [3] (setting [7]) was 90% (active); in test [3] (setting [8]) it was 100% (active); in test [3] (at 50.0 µM), 99.2% (active); in test [4] (setting [7]), 44%; in test [4] (setting [8]), 99% (active); in test [4] (at 50.0 µM), 99% (active). The growth inhibition in test [5] (setting [7]) was 77% (active); in test [5] (setting [8]), 99% (active); in test [5] (at 50.0 µM), 99.5% (active); in test [6] (setting [7]), 79% (active); in test [6] (setting [8]), 99% (active); in test [6] (at 50.0 µM) it was 99.5% (active).

For `Nc1ccc(S(=O)(=O)Nc2ccccc2)cc1`, the growth inhibition was -4% in test [1] (setting [7]); 42% in test [1] (setting [8]); -7.35% in test [1] (at 50.0 µM); 7% in test [2] (setting [7]); 7% in test [2] (setting [8]); -9.35% in test [2] (at 50.0 µM). Also, the growth inhibition was -1% in test [3] (setting [7]); 3% in test [3] (setting [8]); 26.1% in test [3] (at 50.0 µM); 0% in test [4] (setting [7]); -6% in test [4] (setting [8]); 50.7% in test [4] (at 50.0 µM). The growth inhibition in test [5] (setting [7]) is 37%; in test [5] (setting [8]) it was -1%; in test [5] (at 50.0 µM) it was -2.1%; in test [6] (setting [7]) it was 0%; in test [6] (setting [8]), 4%; in test [6] (at 50.0 µM), 4.25%.

For `CCC(=O)Oc1c(Br)c(Br)c(Br)c(Br)c1Br`, the growth inhibition in test [1] (setting [7]) was 8%; in test [1] (setting [8]), 56%; in test [1] (at 50.0 µM) it was 29%; in test [2] (setting [7]) it was 17%; in test [2] (setting [8]), 62%; in test [2] (at 50.0 µM), 6%. Moreover, the growth inhibition in test [3] (setting [7]) is 7%; in test [3] (setting [8]) it was 50%; in test [3] (at 50.0 µM), 8.45%; in test [4] (setting [7]), 21%; in test [4] (setting [8]) it was 68%; in test [4] (at 50.0 µM), 25.8%. Besides, the growth inhibition in test [5] (setting [7]) is 56%; in test [5] (setting [8]) it was 86% (active); in test [5] (at 50.0 µM), 92% (active); in test [6] (setting [7]) it was 35%; in test [6] (setting [8]) it was 84% (active); in test [6] (at 50.0 µM) it was 19.5%.

Consider `CN(C(=O)c1ccc(Cl)cc1)C(=S)N1CCN(c2ccccc2)CC1`, for which the growth inhibition in test [1] (setting [7]) was -11%; in test [1] (setting [8]) it was 72% (active); in test [1] (at 50.0 µM) it was 80.3% (active); in test [2] (setting [7]), -5%; in test [2] (setting [8]) it was 80% (active); in test [2] (at 50.0 µM), 74.1% (active). Moreover, the growth inhibition is -16% in test [3] (setting [7]); 82% (active) in test [3] (setting [8]); 79% (active) in test [3] (at 50.0 µM); 3% in test [4] (setting [7]); 41% in test [4] (setting [8]); 61.2% in test [4] (at 50.0 µM). Moreover, the growth inhibition in test [5] (setting [7]) was 1%; in test [5] (setting [8]), 88% (active); in test [5] (at 50.0 µM), 63.5%; in test [6] (setting [7]), -10%; in test [6] (setting [8]), 89% (active); in test [6] (at 50.0 µM), 72.5% (active).

On to `Cc1c(Cl)ccc2c(C(O)CNCc3ccccc3)cc(-c3ccc(Cl)cc3)nc12` (stereo not given), for which the growth inhibition in test [1] (setting [7]) is 44%; in test [1] (setting [8]), 95% (active); in test [1] (at 50.0 µM), 98.5% (active); in test [2] (setting [7]) it was 58%; in test [2] (setting [8]), 95% (active); in test [2] (at 50.0 µM), 91% (active). In addition, the growth inhibition in test [3] (setting [7]) is 66%; in test [3] (setting [8]), 92% (active); in test [3] (at 50.0 µM) it was 97.1% (active); in test [4] (setting [7]), 17%; in test [4] (setting [8]), 94% (active); in test [4] (at 50.0 µM), 93.8% (active). For the same compound, the growth inhibition is 26% in test [5] (setting [7]); 95% (active) in test [5] (setting [8]); 12.1% in test [5] (at 50.0 µM); 59% in test [6] (setting [7]); 95% (active) in test [6] (setting [8]); 96.5% (active) in test [6] (at 50.0 µM).

With `CC(=O)N1C(C(=O)NNc2ccccc2)CSC1c1ccccc1` (stereo not given), the growth inhibition is 71% (active) in test [1] (setting [7]); 90% (active) in test [1] (setting [8]); 38.1% in test [1] (at 50.0 µM); 40% in test [2] (setting [7]); 84% (active) in test [2] (setting [8]); 64.6% in test [2] (at 50.0 µM). Moreover, the growth inhibition is 75% (active) in test [3] (setting [7]); 89% (active) in test [3] (setting [8]); 44.6% in test [3] (at 50.0 µM); 42% in test [4] (setting [7]); 82% (active) in test [4] (setting [8]); 65% in test [4] (at 50.0 µM). The growth inhibition is 57% in test [5] (setting [7]); 93% (active) in test [5] (setting [8]); 35.2% in test [5] (at 50.0 µM); 83% (active) in test [6] (setting [7]); 96% (active) in test [6] (setting [8]); 56.1% in test [6] (at 50.0 µM).

Turning to `N#CSc1ccc(O)cc1`, the growth inhibition in test [1] (setting [7]) was 0%; in test [1] (setting [8]) it was 95% (active); in test [1] (at 50.0 µM) it was 94.3% (active); in test [2] (setting [7]) it was 1%; in test [2] (setting [8]) it was 97% (active); in test [2] (at 50.0 µM), 96.2% (active). Besides, the growth inhibition in test [3] (setting [7]) was 4%; in test [3] (setting [8]) it was 97% (active); in test [3] (at 50.0 µM), 92.6% (active); in test [4] (setting [7]), 3%; in test [4] (setting [8]), 97% (active); in test [4] (at 50.0 µM) it was 93.8% (active). In addition, the growth inhibition in test [5] (setting [7]) was 0%; in test [5] (setting [8]), 96% (active); in test [5] (at 50.0 µM) it was 96.4% (active); in test [6] (setting [7]), 1%; in test [6] (setting [8]), 95% (active); in test [6] (at 50.0 µM) it was 93.3% (active).

The record behind these values is PubChem BioAssay (NCI).
